High-throughput results as filed in PubChem.
Rtt109 HAT inh = C. albicans Rtt109 histone acetyltransferase inhibition; Q5AAJ8; purified Rtt109/Vps75, ThioGlo CoA-SH fluorescence, 4 h; inhibition, % at 34.9 µM; 330,000 compounds, 0.16% hits; AID 540336;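 active = inhibition of at least 50% in every replicate; inconclusive = best replicate reaches 50% inhibition but some replicates fall short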
DAGLB inhibitor = blocks human DAGLB lipase activity; Q8NCG7; HEK293T DAGLB membrane lysate, EnzChek fluorogenic substrate; inhibition, % at 5.17 µM; 340,000 compounds, 0.059% hits; AID 504411; in the data active = inhibition above about 34%;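 also: 0% = enzyme with vehicle and 100% = wells lacking enzyme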
sPLA2-III inh = Inhibits HGIII-sPLA2 liposome hydrolysis, primary screen; QFRET BODIPY PC-A2 liposome hydrolysis, fluorescence; inhibition, % at 12.2 µM; 370,000 compounds, 0.56% hits; AID 743126;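 active = inhibition above mean plus 3 SD of compounds lying within the high and low control bounds, cut at about 19% in these data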;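 also: 0% = median of test compound wells and 100% = no enzyme DMSO wells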
Target sequence (Q9NZ20 whole entry, looked up): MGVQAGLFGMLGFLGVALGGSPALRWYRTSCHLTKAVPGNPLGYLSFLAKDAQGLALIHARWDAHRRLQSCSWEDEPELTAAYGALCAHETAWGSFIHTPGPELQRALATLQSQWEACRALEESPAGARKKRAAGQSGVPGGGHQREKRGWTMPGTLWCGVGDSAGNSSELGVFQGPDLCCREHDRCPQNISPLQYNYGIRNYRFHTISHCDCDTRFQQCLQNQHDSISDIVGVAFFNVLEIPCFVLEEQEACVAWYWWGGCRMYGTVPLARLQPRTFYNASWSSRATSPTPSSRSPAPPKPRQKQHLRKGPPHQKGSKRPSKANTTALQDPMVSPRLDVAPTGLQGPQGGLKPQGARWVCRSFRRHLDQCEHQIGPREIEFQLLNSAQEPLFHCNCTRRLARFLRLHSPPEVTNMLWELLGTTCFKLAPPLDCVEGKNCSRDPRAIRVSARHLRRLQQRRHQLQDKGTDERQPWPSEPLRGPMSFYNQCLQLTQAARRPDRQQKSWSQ
Myeloid diff 2 = myeloid differentiation induction | calls only at 10 µM | ER-HoxA9 myeloid progenitors, lysozyme-GFP differentiation, flow cytometry | 360,000 compounds, 1% hits;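 active = normalized GFP-positive differentiation at or above the plate's own cutoff, the solvent-only control mean plus 3 SD; inconclusive = no clear call, values can overlap the other calls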;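 also: cells exposed to compound for four days before flow analysis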
ABHD5 PLIN5 PPI = ABHD5-PLIN5 protein interaction inhibition | Split G. princeps luciferase complementation, luminescence, 4 h | inhibition, % at 4 µM | 360,000 compounds, 0.78% hits | AID 602281;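 active = inhibition above the mean inhibition across every tested compound plus 3 SD, cut at about 22% in these data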;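 also: 0% = DMSO only wells and the 100% control is not disclosed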
H9c2 protect = myocardial damage modulation in H9c2 cells | H9c2 cardiomyocytes, H2O2 injury protection, ATPLite, 2 h | protection from H2O2 cell death, % at 20 µM | 360,000 compounds, 0.63% hits;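 active = compounds giving at least 50% protection of heart cells from peroxide-induced death in the single-dose screen, raw or plate-pattern-corrected value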;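 also: 0% = DMSO wells with peroxide and 100% = DMSO wells without peroxide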
* hit, by the source's call; i = inactive; ? = inconclusive; nt = not tested or not shown; + = active, no number. An excerpt weighted towards active compounds, which were near 2.9% of everything screened.

SMILES	Rtt109 HAT inh	DAGLB inhibitor	sPLA2-III inh	Myeloid diff 2	ABHD5 PLIN5 PPI	H9c2 protect
O=C(CSc1nnc(-c2ccccc2O)o1)Oc1ccc(OCc2ccccc2)cc1	6.6	-5.9	-0.1	+	-6.7	-0.6
C[C@@H]1CN([C@@H](C)CO)C(=O)CCCn2nncc2CO[C@@H]1CN(C)C(=O)Nc1ccc(C(F)(F)F)cc1	nt	3.9	-9.2	i	0.8	-8.1
Cc1ccc(C(=O)NNC(=O)CCC(=O)NCc2ccccc2)cc1Br	-5.7	0.4	4.2	+	-5.8	-0.5
COc1ccc(/C=N/NC(=O)c2ccc(CSc3nc(C)cc(C)n3)cc2)c(OC)c1OC	-20.2	-4.1	-5.7	+	-5.1	3.0
O=C(CSc1n[nH]c(-c2ccccc2)n1)c1ccc(O)c(O)c1	47.1	21.2	-19.3	i	-4.2	79.5*
CCC(CO)[n+]1c(C)cc(/C=C2\Sc3ccccc3N2Cc2ccccc2)cc1C (centres undefined)	nt	-0.5	-8.2	+	8.1	-11.8
COC(=O)c1ccccc1NC(=O)C1CCCN(S(C)(=O)=O)C1 (centres undefined)	-2.8	-1.7	5.5	i	-5.0	3.0
COC(=O)c1c(C(=O)OC)c(-c2cccc(Cl)c2)n2c1CS(=O)(=O)C2	11.1	-3.5	6.5	+	2.4	0.8
CN(CC(=O)Nc1ccc(F)cc1)C(=O)CSc1ncccn1	-2.7	-0.6	5.7	i	5.0	0.0
CC(=O)Nc1cccc(NC(=O)c2cc(-c3cccnc3)nc3ccc(Br)cc23)c1	10.9	-2.6	-24.2	i	9.9	80.4*
Cn1c(=O)oc2cc(S(=O)(=O)NCCCN3CCCC3=O)ccc21	-11.6	0.9	-1.5	i	0.0	0.9
O=C(Nc1ccc([N+](=O)[O-])cc1Br)c1cccnc1	2.0	0.9	0.5	i	-5.5	8.5
CCOC(=O)c1ccc(NC(=O)c2nc[nH]c2C(=O)N[C@H](C)c2ccccc2)cc1	1.4	-7.2	1.2	i	10.9	39.9
Cc1cccc(C)c1OCCn1nc(C(=O)O)c2ccccc2c1=O	-4.3	-3.4	-10.4	i	-5.1	57.2*
CN(CC1CCCO1)S(=O)(=O)c1ccc(C(=O)Nc2nc(-c3ccccn3)cs2)cc1 (centres undefined)	-6.8	1.9	nt	i	4.9	90.1*
COc1ccccc1C(=O)NC(=O)COC(=O)C1CC1C (centres undefined)	1.7	1.9	4.1	i	-8.0	14.1
COc1ccccc1OC(=O)CCc1nc2ccccc2s1	-1.7	-3.5	-0.6	+	-6.6	-4.3
CCOC(=O)c1c(N)sc(C(=O)Nc2ccc3c(c2)OCO3)c1C	2.1	0.5	-0.1	i	-4.3	-26.0
CCOc1cc(/C=C(/C#N)C(=O)Nc2ccc(O)cc2)cc(Br)c1O	23.6	-3.8	-5.6	?	4.7	-0.3
O=C(O)CSCC(=O)Nc1ccccc1SCCS(=O)(=O)c1ccc(Cl)cc1	3.4	0.7	13.9	+	7.2	0.4
Cc1cccc(Oc2cc([N+](=O)[O-])cc3c2C(=O)Nc2ccccc2O3)c1	7.1	-2.1	-15.1	i	-6.9	-21.8
Cc1nn(CC(C)C)c(Cl)c1C(=O)N(C)CC(=O)Nc1c(Cl)cccc1Cl	28.7	-1.8	10.7	+	2.5	4.0
O=Cc1ccc(N2CCCC2)c([N+](=O)[O-])c1	-8.9	-2.9	1.3	i	6.5	5.1
O=C(NNC(=O)C(c1ccccc1)c1ccccc1)c1ccccn1	-1.3	13.2	-2.7	?	-5.9	50.6*
O=C(CCCSc1nc2sc3c(c2c(=O)[nH]1)CCC3)NCCO	2.0	-0.9	3.1	i	-3.1	87.6*
SMILES	Rtt109 HAT inh	DAGLB inhibitor	sPLA2-III inh	Myeloid diff 2	ABHD5 PLIN5 PPI	H9c2 protect
CCOC(=O)[C@]12CCCCC/C=C\1N(Cc1ccc(OC)cc1)C(=O)[C@H]2CC(=O)N1CCSCC1	nt	nt	6.5	nt	nt	nt
CCC(C)NC(=O)Cc1ccc(-c2ccccc2)cc1 (centres undefined)	-2.2	1.1	1.7	i	-0.3	-1.9
CCCN1C(=O)/C(=C\C=C2\N(CC)c3ccccc3C2(C)C)SC1=S	5.5	-17.4	-3.2	+	0.3	-14.7
O=C(COC(=O)c1ccc([N+](=O)[O-])o1)Nc1ccc(N2CCOCC2)cc1	18.4	-3.2	7.9	i	-0.9	51.9*
COc1ccc(C(C)=O)cc1Cn1c(C)c(C(=O)NCc2ccc(C(C)C)cc2)sc1=O	nt	nt	-8.5	+	3.1	-0.9
Cc1cc(C)cc(C(=O)Nc2cccc(NC(=O)c3ccco3)c2)c1	12.3	-0.4	1.3	i	1.2	16.9
COc1cc(CNCCN2CCOCC2)ccc1OCc1ccc(Cl)cc1	2.5	3.2	-3.5	i	9.7	2.4
COc1cccc(/C=N/NC(=O)CNC(=O)c2cccs2)c1O	-4.0	-0.8	1.7	i	1.9	63.1*
COc1ccc(OC)c(NC(=O)C2CCCN(S(=O)(=O)c3c(C)nn(C)c3C)C2)c1 (centres undefined)	7.4	-0.7	-3.2	i	3.5	3.3
Cc1ccc(NC(=O)CN2C(=O)N/C(=C/c3ccc(C)s3)C2=O)cc1	0.0	5.8	-20.2	i	-1.4	7.0
CC(C)(C)NC(=O)C(c1ccc(-c2ccccc2)cc1)n1c(=O)c(-c2ccccc2)nc2ccccc21 (centres undefined)	nt	nt	-6.0	i	-1.4	nt
COc1ccccc1C(=O)NCC(=O)N/N=C/c1cc(Br)ccc1OC(=O)/C=C\c1ccco1	14.0	7.2	-5.7	i	6.1	88.1*
CCc1ccc(-c2cc(C)no2)cc1S(=O)(=O)N1CCN(c2ccc(F)cc2)CC1	5.3	-8.0	6.5	+	2.4	-2.0
S=C(Nc1ccccc1)N1CCCCCC1	-6.0	0.4	1.2	i	3.7	-1.0
CCCn1c(SCC(=O)c2c[nH]c3ccccc23)nnc1-c1ccncc1	-1.0	-0.4	-5.1	+	4.6	1.1
CN(C)CCCN1c2ccc(O)cc2Sc2ccc(Cl)cc21	nt	4.7	7.7	i	17.1	-2.9
O=C(Oc1ccc(N(Cc2cccs2)C2=NS(=O)(=O)c3ccccc32)cc1)c1ccccc1Cl	-2.8	-2.7	3.3	i	0.8	75.1*
COc1ccc(C(=O)NNC(=O)c2ccncc2)cc1	65.4*	-0.9	8.5	i	11.2	-1.9
